PfM18AAP inh: PfM18AAP enzyme inhibition | recombinant PfM18AAP, H-Glu-NHMec fluorogenic cleavage | inhibition, % at 7.35 µM | hit rate 1.2% among 290,000;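 active means inhibition above the campaign mean inhibition over all tested compounds plus 3 SD, cut at about 28% in these data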;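 further: 0% = plate median of test compound wells and 100% = 2 mM ZnCl2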
ABHD5 PLIN5 PPI: inhibitors of human ABHD5-perilipin-5 interaction. Q00G26+Q8WTS1. Split G. princeps luciferase complementation, luminescence, 4 h. inhibition, % at 4 µM. hit rate 0.78% among 360,000;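 active means inhibition above the mean inhibition across every tested compound plus 3 SD, cut at about 22% in these data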;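 further: 0% = DMSO only wells and the 100% control is not disclosed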
Platelet DG rel: modulates dense granule release in human platelets; hit rate 0.22% among 300,000; human platelet-rich plasma, SFLLRN dense granule ATP release, luminescence; inhibition, %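 (compounds screened at 7.5 µM in platelet-rich plasma)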; AID 1663;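 active means mean replicate score, as percent of positive control, at or above 50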
Exocytosis inh: blocks lytic granule exocytosis | TALL-104 LAMP-1 surface exposure, flow cytometry; cells stimulated with thapsigargin and PMA | inhibition, % at 10 µM | hit rate 0.66% among 360,000 | AID 651702;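 active means inhibition above about 55%, limit read from the data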
Rce1 inhib: blocks yeast Ras-converting enzyme | yeast membranes, quenched prenylated peptide cleavage fluorescence | hit rate 0.27% among 290,000 | AID 2563 | Q03530 | calls only;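 active means fall in fluorescence gain of 50% or more versus controls, with final raw signal at or below 3038400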;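 further: plate controls were neutral control wells for no effect and wells lacking membranes for full effect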
Target sequence (Q03530 whole entry, looked up): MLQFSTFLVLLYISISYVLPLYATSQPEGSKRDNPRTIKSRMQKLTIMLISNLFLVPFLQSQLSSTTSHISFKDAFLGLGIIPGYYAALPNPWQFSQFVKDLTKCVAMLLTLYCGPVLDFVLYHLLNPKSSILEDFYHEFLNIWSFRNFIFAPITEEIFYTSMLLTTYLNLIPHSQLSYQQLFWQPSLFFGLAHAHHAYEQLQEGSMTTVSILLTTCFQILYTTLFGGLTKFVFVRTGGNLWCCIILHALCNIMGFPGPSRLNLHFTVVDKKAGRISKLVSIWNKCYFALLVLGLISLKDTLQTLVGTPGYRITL
Starred values were filed as active, the others as inactive; i = inactive; . = no result shown; + = active, no number. This is a sample that favours compounds with a hit; in the whole collection about 2.6% have one here.

SMILES	PfM18AAP inh	ABHD5 PLIN5 PPI	Platelet DG rel	Exocytosis inh	Rce1 inhib
Cc1cc(C(=O)N2CCN(S(C)(=O)=O)CC2)sc1-c1ccccc1	0	-4	-19	-3	i
COCCn1c(SCC(=O)Nc2ccccc2OC)nc2c([nH]c3ccccc32)c1=O	2	2	13	-4	i
CCOC(=O)c1nnc(-c2ccc(C)cc2)nc1Oc1ccc(Cl)cc1Cl	-4	0	-4	4	i
CCOC(=O)Nc1ccc2c(c1)N(C(=O)CN)c1ccccc1CC2	-6	7	-2	0	i
CN(C)N=C1c2cc(S(=O)(=O)N3CCOCC3)ccc2-c2ccc(S(=O)(=O)N3CCOCC3)cc21	-4	-3	8	-2	i
C#CCOc1ccc(C2C3=C(CC(C)(C)CC3=O)N(CC(=O)O)C3=C2C(=O)CC(C)(C)C3)cc1OC	32*	1	-9	2	i
COc1ccc(C(c2sc3nc(C)nn3c2O)N2CCCCC2)cc1 (configuration not stated)	7	-2	59*	-4	i
C(=N\Nc1nc2ccccc2[nH]1)/c1ccc2c(c1)OCO2	29*	3	5	-2	i
COc1cccc(/C=N/Nc2nccnc2Cl)c1O	24	-6	84*	-2	.
N#Cc1c(NC(=O)CCC(=O)O)sc2c1CCCCC2	31*	-2	4	-1	i
COc1cc(NC(=O)C2CCCN(S(=O)(=O)c3cnc[nH]3)C2)cc(OC)c1 (configuration not stated)	-1	2	7	-1	i
Cc1csc2nc(CNC(=O)CCC(=O)O)cn12	3	3	-7	2	i
N#C/C(=C\c1ccc(O)c(Br)c1)C(=O)NCc1ccccc1	-1	1	2	2	i
Cc1ccsc1/C=N/NC(=O)c1nnn(-c2nonc2N)c1C(C)C	3	-3	-4	-2	+
Cc1ccc(C)c(/C=N/n2cc(-c3ccccc3)[nH]c2=S)c1	29*	-10	11	4	i
Cc1cc(C)n(CC(=O)NC2CCCCC2C)c(=O)c1C#N (configuration not stated)	.	-4	-7	1	+
COc1ccccc1OCC(=O)n1cc(C(=O)c2cc(Cl)cc(Cl)c2O)cn1	33*	0	3	-8	i
O=C(COc1ccccc1)NCC(=O)N1CCCC(C(F)(F)F)C1 (configuration not stated)	.	-5	.	0	.
CN(C)S(=O)(=O)c1cccc(NC(=O)COC(=O)c2ccc3ccccc3n2)c1	.	9	.	8	.
CCCCNC(=S)N(C)/N=C/c1ccc(F)cc1	6	-1	0	0	i
Cn1cc(Cl)c(C(=O)N/N=C/c2ccc3c4c(cccc24)CC3)n1	0	16	17	-24	i
Cc1[nH]c(=O)c(C(=O)/C=C/c2ccccc2F)c2c1CCCC2	0	51*	-3	0	i
Cc1ccc(-c2nc(CN3CCCCC3)cc(CN3CCCCC3)c2O)cc1	3	1	-7	-1	+
COc1ccc(OCC(=O)Nc2ccc3c(c2)nc(CCN2CCC(C)CC2)n3C)cc1	-4	9	16	20	i
O=C(C[n+]1cc(-c2ccc(Cl)cc2)n2c1CCC2)N1c2ccccc2Sc2ccccc21	-4	23*	9	-1	i
SMILES	PfM18AAP inh	ABHD5 PLIN5 PPI	Platelet DG rel	Exocytosis inh	Rce1 inhib
O=C(CSc1nc2scc(-c3ccco3)c2c(=O)n1-c1ccccc1)NCC1CCCO1 (configuration not stated)	-50	56*	2	0	i
Cc1cccc(OCC(=O)Nc2c3c(nn2C(C)(C)C)CS(=O)(=O)C3)c1	1	1	-6	-2	i
O=C(NNc1cccc(Cl)n1)c1cccnc1Cl	32*	0	-9	-13	i
O=C(CCN1CCOCC1)NNC(=S)NC(=O)c1ccc(Br)cc1	30*	-14	4	0	i
O=C(NC1CCCCC1)NC1CCN(C(=S)NCc2ccco2)CC1	0	1	2	-1	i
CCOC(=O)/C(C#N)=C/c1cc(C)n(-c2ccc(C)cc2)c1C	-4	3	2	86*	i
Cc1ccc(-c2cc(C(=O)NN3CCOCC3)c3cc(Br)ccc3n2)o1	-28	6	-5	6	i
c1ccc(-n2cnnc2SCc2cn3cccnc3n2)cc1	-1	4	15	1	+
COc1cc(CNC(C)(C)CO)cc(Br)c1OCc1ccccc1	-5	2	-2	-3	i
CCCCNC(=O)c1onc(CSc2ccc(Cl)cc2)c1C(=O)NCCCC	.	-11	2	70*	i
Cc1cc[n+](-c2[nH]c(=O)sc2/C=N/NC([S-])=Nc2ccccc2)cc1C	32*	-11	8	1	i
c1ccc(Cn2c(SCc3cn4cccnc4n3)nnc2-c2ccco2)cc1	-8	2	-20	-4	i
O=C(CCN1C(=O)c2ccncc2C1=O)Nc1ccc(F)cc1	-6	0	-4	-2	i
CSc1ncccc1C(=O)NCCc1ccccc1	-6	2	-4	1	i
COc1c(CC=C(C)C)cc(C2CC(=O)c3c(O)cc(O)cc3O2)cc1CC=C(C)C (configuration not stated)	.	-27	-3	42	i
CCOC(=O)c1sc(NNC(=O)c2ccc(F)cc2)nc1C	28*	11	8	3	i
Cc1ccc2c(c1)c1ccc3c(c1n2C)C(=O)C=CC3=O	3	5	.	3	.
CCn1c2ccccc2c2nnc(NN)nc21	31*	1	7	1	i
O=C1/C(=C/c2ccc([N+](=O)[O-])cc2)CCc2ccccc21	5	.	50*	.	i
Cc1ccc(-n2ncc(C(=O)Nc3cc(Cl)cc(Cl)c3)c2C2CCNCC2)cc1C	9	8	6	88*	i
c1ccc(Cn2cc(-c3cccnc3)cn2)cc1	.	5	.	-4	.
O=C(CCl)N1N=C(c2cccs2)CC1c1ccco1 (configuration not stated)	12	21	-4	5	i
CCOC(=O)C1(CCOC)CCN(C(=O)c2sccc2C)CC1	-1	2	-21	2	+
CCC1CN(S(=O)(=O)c2cc(-c3cc(C)no3)ccc2OC)c2cc(C)ccc2O1 (configuration not stated)	3	1	-7	70*	i
COc1ccc(NC(=O)/C(C#N)=C/c2ccc(-c3ccc(Cl)c(C(=O)O)c3)o2)cc1	-16	4	0	-14	i
SMILES	PfM18AAP inh	ABHD5 PLIN5 PPI	Platelet DG rel	Exocytosis inh	Rce1 inhib
O=C(CSc1nnc(-c2ccncc2)o1)Nc1nncs1	19	-12	-5	-5	i
O=C(c1cnc2n(c1=O)CCS2)N1CCN(C(c2ccccc2)c2ccc(Cl)cc2)CC1 (configuration not stated)	5	-4	0	-12	+
O=C(COC(=O)c1cccc(Oc2ccccc2)c1)NCc1ccco1	1	-1	2	-2	i
Fc1ccccc1Nc1nc2c(s1)CCc1ccccc1-2	42*	.	.	.	.
COc1cc2c[n+](C)c3c4ccccc4ccc3c2cc1OC	.	7	.	0	.
Cc1cc2c(C)nc(N/N=C/c3ccc([N+](=O)[O-])cc3)nc2o1	30*	5	2	-1	i

Assay outcomes: PubChem BioAssay, several laboratories
